# From the supplement of paper PMC4466140
# How the values were obtained:
# Test in all cases: SPOT peptide array binding signal intensity (averaged, normalized) (arbitrary units (background-subtracted, floor 0; scale differs between SH3 domains)); higher = stronger binding of the SH3 domain to the peptide
# [1] = target: AgAbp1
# Summary of the method: (§1)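 E. coli BL21(DE3) was used to express GST-fused SH3 domains from four yeast species, which were then purified on glutathione Sepharose. These were incubated at 10 μg/ml in TBS-based blocking buffer overnight at 4°C on cellulose membranes carrying synthetic 15-mer peptides, in which cysteines were replaced by serines. Binding signal is the replicate average of normalized, background-subtracted spot intensity, in arbitrary units that differ between domains.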
# [2] = target: AgBbc1
# Summary of the method: as §1
# [3] = target: AgBem1-D1
# Summary of the method: as §1
# [4] = target: AgBzz1-D1
# Summary of the method: as §1
# [5] = target: AgBzz1-D2
# Summary of the method: as §1
# [6] = target: AgCyk3
# Summary of the method: as §1
# [7] = target: AgFus1
# Summary of the method: as §1
# [8] = target: AgHof1
# Summary of the method: as §1
# [9] = target: AgHse1
# Summary of the method: as §1
# [10] = target: AgLsb1
# Summary of the method: as §1
# [11] = target: AgLsb4
# Summary of the method: as §1
# [12] = target: AgMyo5
# Summary of the method: as §1
# [13] = target: AgNbp2
# Summary of the method: as §1
# [14] = target: AgRvs167
# Summary of the method: as §1
# [15] = target: AgSho1
# Summary of the method: as §1
# [16] = target: AgSla1-D1-D2
# Summary of the method: as §1
# [17] = target: AgSla1-D3
# Summary of the method: as §1
# [18] = target: CaAbp1-D1
# Summary of the method: as §1
# [19] = target: CaAbp1-D2
# Summary of the method: as §1
# [20] = target: CaBbc1
# Summary of the method: as §1
# [21] = target: CaBem1-D1
# Summary of the method: as §1
# [22] = target: CaBzz1-D1
# Summary of the method: as §1
# [23] = target: CaBzz1-D2
# Summary of the method: as §1
# [24] = target: CaCyk3
# Summary of the method: as §1
# [25] = target: CaFus1
# Summary of the method: as §1
# [26] = target: CaHof1
# Summary of the method: as §1
# [27] = target: CaHse1
# Summary of the method: as §1
# [28] = target: CaLsb1
# Summary of the method: as §1
# [29] = target: CaLsb4
# Summary of the method: as §1
# [30] = target: CaMyo5
# Summary of the method: as §1
# [31] = target: CaNbp2
# Summary of the method: as §1
# [32] = target: CaRvs167
# Summary of the method: as §1
# [33] = target: CaRvs167-3
# Summary of the method: as §1
# [34] = target: CaSho1
# Summary of the method: as §1
# [35] = target: CaSla1-D1-D2
# Summary of the method: as §1
# [36] = target: CaSla1-D3
# Summary of the method: as §1
# [37] = target: ScAbp1
# Summary of the method: as §1
binder,measurement,setting,value
PLRRTVMSLPGNHDI,SPOT peptide array binding signal intensity,[1],206
same,SPOT peptide array binding signal intensity,[2],19.6
same,SPOT peptide array binding signal intensity,[3],302
same,SPOT peptide array binding signal intensity,[4],9.5
same,SPOT peptide array binding signal intensity,[5],4.75
same,SPOT peptide array binding signal intensity,[6],≤ 0
same,SPOT peptide array binding signal intensity,[7],598
same,SPOT peptide array binding signal intensity,[8],6.25
same,SPOT peptide array binding signal intensity,[9],302
same,SPOT peptide array binding signal intensity,[10],29.5
same,SPOT peptide array binding signal intensity,[11],4.5
same,SPOT peptide array binding signal intensity,[12],3
same,SPOT peptide array binding signal intensity,[13],396
same,SPOT peptide array binding signal intensity,[14],3.83
same,SPOT peptide array binding signal intensity,[15],453
same,SPOT peptide array binding signal intensity,[16],24.2
same,SPOT peptide array binding signal intensity,[17],6
same,SPOT peptide array binding signal intensity,[18],776
same,SPOT peptide array binding signal intensity,[19],1280
same,SPOT peptide array binding signal intensity,[20],154
same,SPOT peptide array binding signal intensity,[21],200
same,SPOT peptide array binding signal intensity,[22],172
same,SPOT peptide array binding signal intensity,[23],62.4
same,SPOT peptide array binding signal intensity,[24],17
same,SPOT peptide array binding signal intensity,[25],1290
same,SPOT peptide array binding signal intensity,[26],0.375
same,SPOT peptide array binding signal intensity,[27],106
same,SPOT peptide array binding signal intensity,[28],0.5
same,SPOT peptide array binding signal intensity,[29],493
same,SPOT peptide array binding signal intensity,[30],19.6
same,SPOT peptide array binding signal intensity,[31],1640
same,SPOT peptide array binding signal intensity,[32],110
same,SPOT peptide array binding signal intensity,[33],20
same,SPOT peptide array binding signal intensity,[34],837
same,SPOT peptide array binding signal intensity,[35],247
same,SPOT peptide array binding signal intensity,[36],60.2
same,SPOT peptide array binding signal intensity,[37],205
